GLS inh – qHTS for Inhibitors of Glutaminase (GLS). Glutaminase kidney isoform, mitochondrial (Homo sapiens), O94925. GLS enzymatic activity, qHTS titration. Potency, µM (series often up to 45.5 µM), for the others: at the top dose activity change, negative = inhibition, hits mostly inhibitors. 410,000 tested, 0.21% active. AID 624170, 2012; note: % is set by controls: 0 for no effect and ±100 for the full control effect
Target sequence (O94925 whole entry, looked up, canonical isoform): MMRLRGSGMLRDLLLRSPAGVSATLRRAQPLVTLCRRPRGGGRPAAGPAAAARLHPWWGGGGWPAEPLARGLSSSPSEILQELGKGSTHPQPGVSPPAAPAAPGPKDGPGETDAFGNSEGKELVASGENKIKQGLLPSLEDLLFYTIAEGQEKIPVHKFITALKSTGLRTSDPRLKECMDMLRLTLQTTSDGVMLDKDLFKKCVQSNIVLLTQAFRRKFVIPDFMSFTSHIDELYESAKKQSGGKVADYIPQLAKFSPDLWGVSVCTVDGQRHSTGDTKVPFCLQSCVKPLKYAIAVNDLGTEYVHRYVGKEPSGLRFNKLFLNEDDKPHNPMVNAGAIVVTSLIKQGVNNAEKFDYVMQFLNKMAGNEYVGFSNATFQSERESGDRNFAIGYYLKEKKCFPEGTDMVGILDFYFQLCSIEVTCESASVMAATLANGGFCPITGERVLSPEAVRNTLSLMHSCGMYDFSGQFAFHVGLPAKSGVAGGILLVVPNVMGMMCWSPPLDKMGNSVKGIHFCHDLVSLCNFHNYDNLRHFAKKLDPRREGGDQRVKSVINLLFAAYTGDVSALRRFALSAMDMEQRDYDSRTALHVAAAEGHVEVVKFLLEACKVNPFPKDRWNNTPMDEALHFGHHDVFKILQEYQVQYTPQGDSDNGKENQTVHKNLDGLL
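Coupled fluorescence readout: glutamate oxidase/HRP/Amplex Red detect glutamate formed by hKGA from L-glutamine (1 mM solution added). Buffer 45 mM KH2PO4 pH 8.2, 0.02% Tween-20; reads at t0 and 30 min RT.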
HP1b binding inh – HTS for Inhibitors of HP1-beta Chromodomain Interactions with Methylated Histone Tails | AlphaScreen HP1-beta / biotin-H3K9me3 peptide binding | Potency, µM (highest dose often 114 µM), for the others: at the highest dose activity change, negative = inhibition, actives largely listed as inhibitors | AID 540317, 2011 | 390,000 tested, 0.56% active; note: nearly all actives have a fitted effect of over 70% in size
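Compound inhibition of the preformed complex between 50 nM HP1-beta and 50 nM biotinylated H3K9me3 peptide was read by AlphaScreen. Buffer was PBS pH 7.4 with 0.01% Tween-20. Incubations ran 30 min at room temperature, with 10 ug/mL donor/acceptor beads.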
G9a inh – qHTS Assay for Inhibitors of Histone Lysine Methyltransferase G9a | Histone-lysine N-methyltransferase EHMT2 (Homo sapiens), Q96KQ7 | G9a H3K9 monomethylation, AlphaScreen, 2 h | Potency, µM (highest dose often 102 µM), for the others: top-dose activity, negative = inhibition, hits mostly inhibitors | 350,000 tested, 8.8% active; note: % is set by controls: 0 for no effect and ±100 for the full control effect; nearly all actives have a fitted effect of over 75% in size
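Enzyme 20 nM + cpd, 15 min RT; add b-H3K9 pep 500 nM / SAM 20 uM; 2 h RT; anti-H3K9me1 Ab 0.5 ug/mL + SA donor / anti-rabbit acceptor beads 20 ug/mL each, 10 min; AlphaScreen read.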
BAZ2B block – qHTS Assay for Inhibitors of BAZ2B. Bromodomain adjacent to zinc finger domain protein 2B (Homo sapiens), Q9UIF8. AlphaScreen BAZ2B-H3K14Ac peptide displacement. Potency, µM (highest dose often 114 µM), inactives show top-dose activity change, negative = inhibition, hits mostly inhibitors. 360,000 tested, 4.4% active; note: % is set by controls: 0 for no effect and ±100 for the full control effect; nearly all actives have a fitted effect of over 60% in size
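Multi-concentration screen (max 110 uM) measuring displacement of acetylated histone H3 peptide from BAZ2B by AlphaScreen, using 50 nM protein, 50 nM peptide and 10 ug/mL streptavidin donor plus Ni-chelate acceptor beads.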
JMJD2A Tudor inh – qHTS Assay for Inhibitors of JMJD2A-Tudor Domain; Lysine-specific demethylase 4A (Homo sapiens), O75164; AlphaScreen JMJD2A-Tudor / H3K4me3 peptide binding; Potency, µM (highest dose often 114 µM), for inactives: at the top dose activity change, negative = inhibition, most hits filed as inhibitors; 390,000 tested, 4.4% active; note: % is set by controls: 0 for no effect and ±100 for the full control effect; nearly all actives have a fitted effect of over 50% in size
L3MBTL1 inh – qHTS Assay for the Inhibitors of L3MBTL1. Lethal(3)malignant brain tumor-like protein 1 (Homo sapiens), Q9Y468. AlphaScreen L3MBTL1–H3K9me1 peptide binding. Potency, µM (series often up to 57.1 µM), without a hit: at the top dose activity, negative = inhibition, most hits filed as inhibitors. 230,000 tested, 0.66% active; note: % is set by controls: 0 for no effect and ±100 for the full control effect; nearly all actives have a fitted effect of over 60% in size
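L3MBTL1 (50 nM) pre-complexed 30 min with biotinylated H3(1-15)K9me1 peptide (75 nM), then compounds added for 30 min at room temperature; AlphaScreen streptavidin donor/nickel chelate acceptor beads (10 ug/mL final) read after 30 min dark incubation.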
* marks the source's active call; other numbers are inactive results; ! = a repeat was not active; [ ] = remark or other dose. This is a sample that favours compounds with a hit; in the whole collection about 10% have one here. Calls come from the whole dose curve; as a rule, active = well fitted curve in the direction sought with a large enough effect; inconclusive = small, poorly fitted or top-dose-only effect, or another doubt; inactive = no such curve, though single readings can be large; an effect the other way counts as inactive or inconclusive. Potency is the fitted concentration of half-maximal effect.

How did COc1ccc(-c2nc(C)c(CCNC(=O)c3ccco3)s2)cc1 do in these assays?
GLS inh: 3.9%; HP1b binding inh: 17.6%[57 µM]; G9a inh: -3.0%[59 µM]; BAZ2B block: -20.4%; JMJD2A Tudor inh: -15.5%

What do the screens show for `CCOC(=O)C1CCN(C(=O)CC(C)c2ccccc2)CC1` (stereo not given)?
GLS inh: 4.8%; HP1b binding inh: inconclusive; G9a inh: 6.6%[59 µM]; BAZ2B block: -24.4%; JMJD2A Tudor inh: 28.2µM*

Results for COc1cccc(-c2sc3ccc(OC)cc3c2-c2ccc(OCCN(C)C)cc2)c1 ?
GLS inh: -0.6%; HP1b binding inh: inconclusive; JMJD2A Tudor inh: 28.2µM*; L3MBTL1 inh: -13.2%

Results for CCOC(=O)C(N)CSC1CC(=O)N(c2ccc(C(=O)OC)cc2)C1=O (stereo not given) ?
GLS inh: 6.6%; HP1b binding inh: -15.6%; G9a inh: 8.91µM*; BAZ2B block: -3.5%; JMJD2A Tudor inh: inconclusive; L3MBTL1 inh: 9.9%

How did Cc1cc(C(=O)N/N=C/c2cccc([N+](=O)[O-])c2)c(C)o1 do in these assays?
GLS inh: 0.2%; HP1b binding inh: 30.8%; G9a inh: 27.3%; BAZ2B block: -26.9%; JMJD2A Tudor inh: -17.6%; L3MBTL1 inh: -1.4%

What do the screens show for `COc1ccccc1/C=C1\CCCC2=C1Nc1nnnn1C2c1ccccc1OC` (stereo not given)?
GLS inh: 4.5%; HP1b binding inh: 7.0%; G9a inh: 10µM*; BAZ2B block: inconclusive; JMJD2A Tudor inh: inconclusive; L3MBTL1 inh: -3.7%

Results for COc1ccc(OCC(=O)Nc2ccc(N3CCCCC3)cc2)cc1 ?
GLS inh: 19.6%; HP1b binding inh: -15.8%; G9a inh: 8.5%; BAZ2B block: -31.0%; JMJD2A Tudor inh: -14.1%; L3MBTL1 inh: -14.2%

Results for Cc1cc(C)c(NC(=S)NC(=O)c2ccccc2)cc1C ?
GLS inh: 2.3%

Results for CCCn1c2ccccc2c2nnc(SCCN3CCOCC3)nc21 ?
GLS inh: 2.6%; HP1b binding inh: 36.8%; G9a inh: inconclusive; BAZ2B block: -19.9%; JMJD2A Tudor inh: -24.0%

How did COc1cccc(CNC(=O)CSc2ncc3c(n2)-c2cc(Cl)ccc2N(C)S3(=O)=O)c1 do in these assays?
GLS inh: 10.7%; HP1b binding inh: 21.0%; G9a inh: -2.4%[59 µM]; BAZ2B block: -1.5%; JMJD2A Tudor inh: -7.1%

How did N#CC1=C(N)Oc2c(oc(CO)cc2=O)C1c1cccs1 (stereo not given) do in these assays?
GLS inh: 35.2%; HP1b binding inh: 16.3%; G9a inh: 44.7µM*; BAZ2B block: -0.8%; JMJD2A Tudor inh: 28.2µM*; L3MBTL1 inh: 8.9%

How did Cc1nn(C(C)C(=O)Nc2sc3c(c2C#N)CCCC3)c(C)c1[N+](=O)[O-] (stereo not given) do in these assays?
GLS inh: -7.4%; HP1b binding inh: 10.3%; G9a inh: inconclusive; BAZ2B block: 0.4%; JMJD2A Tudor inh: -7.0%; L3MBTL1 inh: 0.1%

Results for CCOC(=O)c1nn(-c2ccc(C)cc2)c(=O)c2c(N)scc12 ?
GLS inh: -2.3%; HP1b binding inh: -17.4%; G9a inh: 1.26µM*; BAZ2B block: inconclusive; JMJD2A Tudor inh: inconclusive; L3MBTL1 inh: -2.6%

What do the screens show for `C=CCc1cc(C)ccc1OCC(O)CN1CCN(c2ccccc2)CC1` (stereo not given)?
GLS inh: 22.8%; HP1b binding inh: 39.8µM*; G9a inh: inconclusive; BAZ2B block: 50.1µM*; JMJD2A Tudor inh: 2.82µM*; L3MBTL1 inh: 2.1%

What do the screens show for `Cc1ccc(O)c(C(=O)/C=C/c2ccc3c(c2)OCCCO3)c1`?
GLS inh: -1.5%; HP1b binding inh: inconclusive; G9a inh: 7.08µM*; BAZ2B block: 28.2µM*; JMJD2A Tudor inh: 15.8µM*; L3MBTL1 inh: inconclusive
